Laboratory results published in PubChem BioAssay AID1159580 (chemical genetic matrix, 2015).
Where “and” joins values, the source holds several entries; their conditions need not be identical. Equal values may be shown once. The whole screen tested about 5,500 compounds, of which about 2,000 (36%) were called active. Not shown: some 18% with an inconclusive outcome. Rule as the data show it: active = normalized growth mostly below about 0.91 (no sharp cut-off); inconclusive = no clear call, values can overlap the other calls; inactive = mostly above about 0.92. Some of the results follow.

Test: chemical genetic growth profiling, strain panel (AID 1159580);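 also: tested at 20 µM; growth read once vehicle control cultures reached saturation at 30 °C; 1 = growth at the plate median or of vehicle wells; lower values mean less growth of the strain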
Details: S. cerevisiae deletion strains, growth OD

Measured: normalized growth

C[C@]12C=CC(=O)C=C1CCC1C2[C@@H](O)C[C@@]2(C)C1CC[C@]2(O)C(=O)CO (stereo not given in full)
inactive: locus YAL021C, strain ccr4, hits give low values 1 | locus YAL026C, strain drs2, hits give low values 0.992 | locus YAL030W, strain snc1, hits give low values 0.993 | locus YBL061C, strain skt5, hits give low values 0.999 | locus YBR009C, strain hhf1, hits give low values 0.993 | locus YBR021W, strain FUR4, hits give low values 0.979 | locus YBR023C, strain chs3, hits give low values 1 | locus YBR171W, strain sec66, hits give low values 1.01 | locus YBR229C, strain ROT2, hits give low values 0.99 | locus YBR231C, strain swc5, hits give low values 0.991 | locus YBR279W, strain paf1, hits give low values 1 | locus YCL011C, strain gbp2, hits give low values 1.01 | locus YCL016C, strain dcc1, hits give low values 0.988 | locus YCL029C, strain bik1, hits give low values 0.985 | locus YCL061C, strain MRC1, hits give low values 1.01 | locus YCL069W, strain vba3, hits give low values 0.981 | locus YCR088W, strain abp1, hits give low values 0.994 | locus YDL005C, strain med2, hits give low values 0.999 | locus YDL035C, strain GPR1, hits give low values 0.998 | locus YDL040C, strain nat1, hits give low values 0.995 | locus YDL074C, strain BRE1, hits give low values 1.01 | locus YDL101C, strain DUN1, hits give low values 0.99 | locus YDL134C, strain PPH21, hits give low values 0.986 | locus YDL185W, strain tfp1, hits give low values 0.974 | locus YDL192W, strain arf1, hits give low values 0.985 | locus YDR001C, strain nth1, hits give low values 0.997 | locus YDR069C, strain doa4, hits give low values 0.996 | locus YDR101C, strain arx1, hits give low values 0.983 | locus YDR137W, strain rgp1, hits give low values 1.03 | locus YDR150W, strain NUM1, hits give low values 0.998 | locus YDR159W, strain sac3, hits give low values 1 | locus YDR162C, strain NBP2, hits give low values 0.992 | locus YDR195W, strain ref2 0.969 | locus YDR297W, strain sur2, hits give low values 0.99 | locus YDR318W, strain mcm21, hits give low values 0.979 | locus YDR334W, strain swr1, hits give low values 0.992 | locus YDR335W, strain msn5, hits give low values 0.996 | locus YDR388W, hits give low values 0.98 | locus YDR392W, strain spt3, hits give low values 0.953 | locus YDR502C, strain sam2, hits give low values 0.992 | locus YEL003W, strain gim4, hits give low values 0.982 | locus YEL037C, strain rad23, hits give low values 0.989 | locus YEL061C, strain CIN8 (second series), hits give low values 0.99 | locus YEL061C, strain CIN8, hits give low values 0.997 | locus YER015W, strain faa2, hits give low values 1 | locus YER016W, strain bim1, hits give low values 1 | locus YER110C, hits give low values 0.975 | locus YER111C, strain swi4, hits give low values 0.999 | locus YER155C, strain BEM2 (second series), hits give low values 1.01 | locus YER155C, strain BEM2, hits give low values 0.978 | locus YER167W, strain BCK2, hits give low values 0.987 | locus YFR010W, strain ubp6, hits give low values 0.997 | locus YGL078C, strain dbp3, hits give low values 0.998 | locus YGL086W, strain mad1, hits give low values 1 | locus YGL167C, strain pmr1, hits give low values 1.01 | locus YGL173C, strain kem1, hits give low values 0.989 | locus YGL227W, strain vid30, hits give low values 0.993 | locus YGL240W, strain doc1, hits give low values 0.99 | locus YGL248W, strain PDE1, hits give low values 0.99 | locus YGL253W, strain hxk2, hits give low values 0.991 | locus YGR135W, strain pre9, hits give low values 0.995 | locus YGR229C, strain SMI1, hits give low values 0.993 | locus YGR252W, strain gcn5, hits give low values 1.06 | locus YHR013C, strain ard1, hits give low values 1.01 | locus YHR027C, strain rpn1, hits give low values 0.995 | locus YHR030C, strain SLT2, hits give low values 0.992 and 1.01 | locus YHR079C, strain IRE1 (second series), hits give low values 0.977 | locus YHR079C, strain IRE1, hits give low values 1 | locus YHR094C, strain hxt1, hits give low values 0.978 | locus YHR129C, strain ARP1, hits give low values 1.02 | locus YHR142W, strain chs7, hits give low values 0.99 | locus YHR200W, strain rpn10, hits give low values 0.981 | locus YIL066C, strain RNR3, hits give low values 0.989 | locus YIL073C, strain SPO22, hits give low values 0.946 | locus YIL125W, strain kgd1, hits give low values 0.982 | locus YIR030C, strain dcg1, hits give low values 0.984 | locus YJL092W, strain hpr5, hits give low values 0.995 | locus YJL095W, strain BCK1 (second series), hits give low values 1 | locus YJL095W, strain BCK1, hits give low values 1.01 | locus YJL115W, strain asf1, hits give low values 0.99 | locus YJL129C, strain trk1, hits give low values 0.977 | locus YJL134W, strain LCB3, hits give low values 0.988 | locus YJL154C, strain vps35, hits give low values 0.998 | locus YJL164C, strain tpk1, hits give low values 0.989 | locus YJL166W, strain qcr8, hits give low values 0.979 | locus YJL168C, strain set2, hits give low values 0.983 | locus YJL187C, strain SWE1 (second series), hits give low values 0.984 | locus YJL187C, strain SWE1, hits give low values 0.991 | locus YJR043C, strain POL32, hits give low values 0.998 | locus YJR066W, strain TOR1, hits give low values 0.942
